Activity calls are given as the source filed them.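 The calls were made as follows: active = viability at or below 21.59%, 3 SD under the median of tested compounds; inactive = the rest.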
Assay: growth suppression of PTEN-null HCT116 cells, cell-based, validation, diverse DP compound set (AID 999);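 also: 100% = median luminescence of untreated cell control wells and 0% = no signal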
Conditions: CellTiter-Glo, 60 h, at 10 µM, hits give low values

| Structure (SMILES) | viability |
| --- | --- |
| CCOC(=O)C(C)(C)Oc1ccc(Cl)cc1 | 100% (inactive) |
| Cn1cnc2c(NCc3ccccc3)nc(NCCO)nc21 | 90.6% (inactive) |
| CC(C)C[C@@H](NC(=O)[C@@H](O)[C@H](N)Cc1ccccc1)C(=O)O | 94.5% (inactive) |
| Nc1c2c(nc3ccccc13)CCCC2 | 107% (inactive) |
| CSc1ccc(/C=C2/C(C)=C(CC(=O)O)c3cc(F)ccc32)cc1 | 98% (inactive) |
| COc1ccc2cc1Oc1ccc(cc1)C[C@H]1c3c(cc4c(c3Oc3cc5c(cc3OC)CCN(C)[C@@H]5C2)OCO4)CCN1C | 37.8% (inactive) |
| CCCC[C@@H](C=O)NC(=O)[C@H](CC(C)C)NC(=O)[C@H](CC(C)C)NC(C)=O | 15.1% (active) |
| CO[C@@H]1[C@@H](OC(N)=O)[C@@H](O)[C@H](Oc2ccc3c(O)c(NC(=O)c4ccc(O)c(CC=C(C)C)c4)c(=O)oc3c2C)OC1(C)C | 88% (inactive) |
| O=C(O)c1ccccc1O | 98.7% (inactive) |
| CC1(C)[C@@H](O[C@H]2O[C@H](C(=O)O)[C@@H](O)[C@H](O)[C@H]2O[C@@H]2O[C@H](C(=O)O)[C@@H](O)[C@H](O)[C@H]2O)CC[C@]2(C)[C@H]3C(=O)C=C4[C@@H]5C[C@@](C)(C(=O)O)CC[C@]5(C)CC[C@@]4(C)[C@]3(C)CC[C@@H]12 | 103% (inactive) |
| CO/N=C(\C(=O)N[C@@H]1C(=O)N2C(C(=O)O)=C(COC(C)=O)CS[C@H]12)c1csc(N)n1 | 89.4% (inactive) |
| C=C(C)[C@H]1CC=C(CO)CC1 | 96% (inactive) |
| Nc1c(N=Nc2ccc(-c3ccc(N=Nc4cc(S(=O)(=O)O)c5ccccc5c4N)cc3)cc2)cc(S(=O)(=O)O)c2ccccc12 | 86.5% (inactive) |
| CC1=C(/C=C/C(C)=C/C=C/C(C)=C/C(=O)O)C(C)(C)CCC1 | 93.7% (inactive) |
| Cc1cc(CC(=O)O)n(C)c1C(=O)c1ccc(Cl)cc1 | 95.5% (inactive) |
| O=c1[nH]cnc2ccccc12 | 82.7% (inactive) |

| Structure (SMILES) | viability |
| --- | --- |
| C[C@H]1c2cccc(O)c2C(O)=C2C(=O)[C@]3(O)C(O)=C(C(N)=O)C(=O)[C@@H](N(C)C)[C@@H]3[C@@H](O)[C@@H]21 | 90.5% (inactive) |
| O=C(c1ccc(OCCN2CCCCC2)cc1)c1c(-c2ccc(O)cc2)sc2cc(O)ccc12 | 61.1% (inactive) |
| C[C@@]12C=Cc3occc3C1CC[C@@]13C[C@@H](CCC12)[C@@](O)(CO)C3 (stereo partly specified) | 93.5% (inactive) |
| NC(=O)c1cccc(N)c1 | 94.5% (inactive) |
| O=C(c1ccc(F)cc1)C1CCN(CCn2c(=O)[nH]c3ccccc3c2=O)CC1 | 94.8% (inactive) |
| COC(=O)c1cc2c(s1)-c1ccccc1OC2 | 97.4% (inactive) |
| NCCNS(=O)(=O)c1cccc2c(Cl)cccc12 | 94.3% (inactive) |
| CC(C)=CCC/C(C)=C/COc1ccc2ccc(=O)oc2c1 | 91.9% (inactive) |
| O=C(c1ccccc1)c1ccccc1 | 100% (inactive) |
| CNCCC(Oc1ccc(C(F)(F)F)cc1)c1ccccc1 (stereo unspecified) | 85.8% (inactive) |
| COc1ccc(CCN2CCC(Nc3nc4ccccc4n3Cc3ccc(F)cc3)CC2)cc1 | 16.6% (active) |
| COC(=O)CCc1c(C)[nH]c(C(=O)OCc2ccccc2)c1C | 97.7% (inactive) |
| CC1(COc2ccc(CC3SC(=O)NC3=O)cc2)CCCCC1 (stereo unspecified) | 95.3% (inactive) |
| Cc1ccc2c(c1)C(=O)C1(O)CCN(c3ccccc3)C1=N2 (stereo unspecified) | 91.9% (inactive) |
| O=C1CCC(N2C(=O)c3ccccc3C2=O)C(=O)N1 (stereo unspecified) | 96.8% (inactive) |
